# Experimental data taken from PubChem BioAssay (Tox21).
# Values without a mark were called inactive. Where a call stands in place of a potency, no number is given. Active and inactive are the calls of the source. Calls follow the shape of the dose curve; as a rule, active = well fitted activation curve with a large enough effect in the repeat runs; inconclusive = weak or mixed curves; inactive = flat fitted curve, though single readings scatter.
# Test: A CellTox Green Cytotoxicity Assay to monitor cytotoxicity in HEK293 cells - 0 hour (AID 1224869); also: nearly all actives have a fitted effect of over 50% in size
# Settings: CellTox Green fluorescence; series mostly up to 76.8 µM
# Description: National Center for Advancing Translational Sciences [NCATS]
# NIH Chemical Genomics Center [NCGC]
# U.S. Environmental Protection Agency [EPA]
# National Institutes of Environmental Health Sciences [NIEHS]
# National Toxicology Program [NTP]
# Cell-based models are critical for drug discovery. Determining the natural cytotoxic effects resulting from test compounds is an essential research activity. A CellTox Green Cytotoxicity Assay to monitor cytotoxicity in real time of continues cell culture during 40 hours of the compound treatment was used to screen Tox21 10K library compounds in Hek293 cells. CellTox Green Cytotoxicity Assay is a nonlytic, homogeneous, biofluorescent method to measure cytotoxicity in cell culture after experimental manipulation. The assay system uses a proprietary asymmetric cyanine dye that is excluded from viable cells but preferentially stains the dead cell's DNA. […] Viable cells produce no appreciable increases in fluorescence. Therefore, the fluorescence signal produced by the binding interaction with dead cell DNA is proportional to cytotoxicity.
# The mixture of Hek293 cell suspension and reagents were dispensed at 600cells/6 ul/well in 1536-well tissue culture treated black solid bottom plates using a Multidrop dispenser. After the assay plates were incubated at a 37 C/5% CO2 incubator for 5 hours, 23 nL of compounds dissolved in DMSO, positive and negative controls was transferred to the assay plate by a pintool work station. The plates were incubated at 37 C for 40 hours. The fluorescence intensity were measured at 0h, 8h, 16h, 24h, 32h and 40h time points using ViewLux plate reader during compound treatment.
SMILES,Potency,cytotoxicity
CC(=O)[O-].[Tl+],inactive,–
N#Cc1ccccc1Cl,inactive,–
CCCCCCCCCBr,inactive,–
N#C/C=C/c1ccccc1,inactive,–
ClC1=C(Cl)C2(Cl)C3C(Cl)C(Cl)CC3C1(Cl)C2(Cl)Cl (stereo not given),inactive,–
O=C(O)c1cc[c]([Hg][Cl])cc1,inactive,–
C=CCOC(N)=O,inactive,–
CC(=[OH+])/C=C(/C)[O-].CC(=[OH+])/C=C(\C)[O-].CC(=[OH+])/C=C(\C)[O-].[Fe],inactive,–
COc1ccc([N+](=O)[O-])cc1O,inactive,–
N#Cc1c(-c2ccc(Cl)cc2)[nH]c(C(F)(F)F)c1Br,inactive,–
C1CCC2CCCCC2C1 (stereo not given),inactive,–
CN(C)C(=S)[S-].CN(C)C(=S)[S-].[Cu+2],–,-8.31% [at 15.8 µM]
[Hg+2].[I-].[I-],inactive,–
NC(=O)c1ccc(N)nc1,inactive,–
O=c1[nH]c2ccccc2n1C1CCN(CCCC(c2ccc(F)cc2)c2ccc(F)cc2)CC1,inactive,–
N#CCCO,inactive,–
C=CC(=O)OCC(COC(=O)C=C)(COC(=O)C=C)COC(=O)C=C,inactive,–
Clc1ccc(-c2ccccc2)cc1,inactive,–
O=C(O)C1C2CCC(O2)C1C(=O)O (stereo not given),inactive,–
CCCCCCCCCCCCCCCCCCn1cc[n+](C)c1,inactive,–

SMILES,Potency,cytotoxicity
N#Cc1ccccc1N,inactive,–
CCCSP(=O)(OCC)SCCC,inactive,–
Cc1cc(C)cc(OP(=O)(Oc2cc(C)cc(C)c2)Oc2cc(C)cc(C)c2)c1,inactive,–
CC(C)CC(C)Nc1ccc(Nc2ccccc2)cc1 (stereo not given),inactive,–
CC1CCC(C(C)C)C(OC(=O)c2ccccc2N)C1 (stereo not given),inactive,–
ClC1=C(Cl)C2(Cl)C3C(Cl)C=CC3C1(Cl)C2(Cl)Cl (stereo not given),inactive,–
COc1cccc(C(=O)CCN[C@@H](C)[C@H](O)c2ccccc2)c1,inactive,–
CC(C)(C)C(O)C(Oc1ccc(-c2ccccc2)cc1)n1cncn1 (stereo not given),inactive,–
COP(=O)(OC)SCn1c(=O)oc2cc(Cl)cnc21,inactive,–
ClC(Cl)=C(c1ccc(Cl)cc1)c1ccc(Cl)cc1,inactive,–
CC(=O)/C=C/c1ccc2c(c1)OCO2,inactive,–
CCOC(=O)CC(=O)CCl,inactive,–
O=[N+]([O-])c1ccc(Oc2ccc(C(F)(F)F)cc2[N+](=O)[O-])cc1,inactive,–
C[C@]12CC[C@H]3[C@@H](CCC4=CC(=O)CC[C@@]43C)[C@@H]1CC[C@@H]2O,inactive,–
CCS(=O)(=O)c1cccnc1S(=O)(=O)NC(=O)Nc1nc(OC)cc(OC)n1,inactive,–
C[C@]12CC[C@@H]3c4ccc(OC(=O)N(CCCl)CCCl)cc4CC[C@H]3[C@@H]1CC[C@@H]2O,inactive,–
CC1(C)[C@H](C(=O)O[C@H](C#N)c2cccc(Oc3ccccc3)c2)[C@@H]1/C=C(\Cl)C(F)(F)F,inactive,–
Cc1cc(Cl)ccc1O[C@H](C)C(=O)O,inactive,–
CC(Cl)CN(C)C (stereo not given),inactive,–
Clc1ccc(Oc2ccccc2)cc1,inactive,–
